Results on eight molecules are retold here after article PMC5540273 (PLoS ONE, 2017).

Test systems include MELK; MERTK; MET; MKK7; MKNK1; MKNK2; MLK2; MLK3; MRCKA; MST1R.
Conditions in all cases: concentration: 1 μM, replicates: in singlicate; n = 1
The next assay relates to T1, MEK2.
T1 construct: gene MAP2K2

Another assay has as its system T2, MEK3.
T2 construct: gene MAP2K3

The subject of a further assay is T3, MEK4.
T3 construct: gene MAP2K4

For the next assay, the system named is T4, MEK5.
T4 construct: gene MAP2K5

For the next assay, the system named is T5, MEK6.
T5 construct: gene MAP2K6

The next assay has as its system T6, MINK.
T6 construct: gene MINK1

A further assay concerns T7, MLCK.
T7 construct: gene MYLK3

In the next assay the test system is T8, MLK1.
T8 construct: gene MAP3K9

In another assay the test system is T9, MRCKB.
T9 construct: gene CDC42BPB

A further assay has as its system T10, MST1.
T10 construct: gene STK4
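Note: KINOMEscan kinase panel screen.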

For the molecule `COc1ccc(Nc2nccc(NCCNC(=O)Nc3ccccc3F)n2)cc1` [GSK1379901], the “%Inh” value in the assay on MEK2 was 8%; in the assay with MEK3 it was 0%; in the assay with MEK4 it was 11%; in the assay on MEK5, 56%; with MEK6 it was 0%; with MELK, 0%. Further, the “%Inh” value in the assay on MERTK amounted to 24%; in the assay on MET, 0%; in the assay with MINK, 11%; in the assay on MKK7, 55%; in the assay with MKNK1, 24%; in the assay with MKNK2, 13%. Besides, the “%Inh” value in the assay with MLCK is given as 0%; in the assay on MLK1 it was 0%; with MLK2 it was 0%; in the assay on MLK3, 25%; in the assay with MRCKA, 23%; in the assay on MRCKB, 0%. For the same molecule, the “%Inh” value in the assay with MST1R is listed as 16%; in the assay with MST1 it was 0%.

Turning to `O=C(Nc1n[nH]c2nc(-c3nccs3)c(Br)cc12)C1CCCC1` [SB-742609], the “%Inh” value is 0% in the assay on MEK2; 0% in the assay with MEK3; 30% in the assay with MEK4; 39% in the assay on MEK5; 0% in the assay on MEK6; 0% in the assay on MELK. The “%Inh” value turned out to be 44% in the assay with MERTK; 5% with MET; 0% with MINK; 0% with MKK7; 31% in the assay on MKNK1; 31% with MKNK2. The “%Inh” value with MLCK is given as 39%; with MLK1, 9%; in the assay with MLK2, 12%; in the assay on MLK3 it was 0%; in the assay with MRCKA, 0%; in the assay on MRCKB it was 0%. Also, the “%Inh” value turned out to be 27% in the assay on MST1R and 3% in the assay on MST1.

For the molecule `O=C(Nc1n[nH]c2cc(-c3cccc(F)c3F)ccc12)C1CC1` [SB-733894], the “%Inh” value with MEK2 is recorded as 11%; in the assay with MEK3 it was 15%; with MEK4 it was 1%; with MEK5, 45%; in the assay on MEK6, 20%; with MELK, 0%. The “%Inh” value with MERTK worked out at 0%; in the assay with MET, 0%; in the assay on MINK, 58%; in the assay with MKK7 it was 0%; with MKNK1, 0%; in the assay on MKNK2, 20%. In addition, the “%Inh” value with MLCK stood at 18%; in the assay on MLK1 it was 0%; in the assay on MLK2, 0%; with MLK3, 4%; in the assay on MRCKA, 6%; with MRCKB it was 17%. In addition, the “%Inh” value in the assay with MST1R is reported as 6%; in the assay with MST1, 0%.

As to `Cc1nnc(-c2ccc3occ(-c4ccc(S(C)=O)cc4)c3c2)[nH]1` (stereo not shown), the “%Inh” value turned out to be 1% in the assay on MEK2; 19% in the assay on MEK3; 37% with MEK4; 42% with MEK5; 0% with MEK6; 0% with MELK. Besides, the “%Inh” value in the assay on MERTK was determined as 13%; in the assay on MET, 5%; with MINK, 17%; with MKK7 it was 18%; in the assay on MKNK1 it was 9%; in the assay with MKNK2, 49%. The “%Inh” value with MLCK is given as 8%; in the assay with MLK1, 6%; with MLK2, 3%; in the assay with MLK3 it was 4%; in the assay on MRCKA, 1%; in the assay on MRCKB, 0%. The “%Inh” value with MST1R and in the assay on MST1 was 0% in each case.

For `Cc1cccc(-c2nc(Nc3ccncc3)c3ccccc3n2)n1` [GW855857], the “%Inh” value is 25% in the assay with MEK2; 0% with MEK3; 0% in the assay on MEK4; 14% in the assay on MEK5; 0% in the assay on MEK6; 11% with MELK. The “%Inh” value in the assay on MERTK amounted to 9%; in the assay on MET, 25%; in the assay on MINK, 33%; in the assay on MKK7 it was 0%; with MKNK1 it was 0%; in the assay with MKNK2, 0%. In addition, the “%Inh” value is 0% in the assay on MLCK; 11% in the assay with MLK1; 7% with MLK2; 6% with MLK3; 47% in the assay with MRCKA; 63% in the assay on MRCKB. Further, the “%Inh” value in the assay with MST1R and in the assay on MST1 was 0% each time.

In the case of `Cc1ccc(C(=O)Nc2ccc(Nc3ccnc4cc(-c5ccccn5)ccc34)cc2O)cc1.Cl` [GW440146], the “%Inh” value in the assay with MEK2 is on record as 0%; in the assay with MEK3, 0%; in the assay on MEK4, 19%; with MEK5 it was 100%; in the assay with MEK6 it was 0%; with MELK, 0%. Further, the “%Inh” value in the assay with MERTK was 33%; in the assay on MET it was 0%; with MINK it was 36%; in the assay with MKK7, 0%; with MKNK1 it was 0%; with MKNK2, 0%. Also, the “%Inh” value is on record as 0% in the assay with MLCK; 0% in the assay with MLK1; 0% in the assay with MLK2; 0% in the assay on MLK3; 18% with MRCKA; 0% with MRCKB. Moreover, the “%Inh” value was 52% in the assay on MST1R and 10% in the assay on MST1.

For the molecule `Cc1cc(NCC(c2ccccc2)c2ccccc2)nc(NCc2ccc(C(F)(F)F)cc2)n1` [GW497681], the “%Inh” value with MEK2 turned out to be 0%; with MEK3, 0%; in the assay with MEK4, 10%; in the assay on MEK5, 1%; in the assay on MEK6 it was 0%; in the assay on MELK it was 0%. Also, the “%Inh” value in the assay with MERTK was 7%; with MET, 13%; with MINK it was 0%; in the assay on MKK7, 0%; in the assay with MKNK1, 0%; in the assay with MKNK2, 0%. Further, the “%Inh” value in the assay on MLCK turned out to be 3%; with MLK1 it was 0%; in the assay on MLK2, 0%; with MLK3, 0%; in the assay with MRCKA it was 3%; in the assay on MRCKB it was 0%. The “%Inh” value in the assay on MST1R was found to be 10%; in the assay on MST1, 0%.

With `Cc1cccc(-c2cc(Nc3ccncc3)c3ccccc3n2)n1` [GSK223675], the “%Inh” value with MEK2, in the assay on MEK3, in the assay on MEK4, with MEK5, in the assay on MEK6 and with MELK was 0% each time. For the same molecule, the “%Inh” value stood at 4% in the assay on MERTK; 0% in the assay with MET; 10% with MINK; 5% in the assay with MKK7; 11% with MKNK1; 4% in the assay with MKNK2. Further, the “%Inh” value in the assay on MLCK, in the assay on MLK1, in the assay with MLK2, in the assay on MLK3, in the assay on MRCKA and in the assay on MRCKB was 0% in each case. The results for the “%Inh” value in the assay with MST1R and in the assay on MST1 were 33% and 0%, respectively.
